HT1080 IDH1KD tx – HT-1080 IDH1 knockdown cell toxicity (counter line) | 360,000 tested, 2% active | HT-1080 IDH1 knockdown viability, ATP luminescence, 48 h | Potency, µM (series often up to 46.1 µM), for the others: at the highest dose activity, negative = toxicity, usual class: cytotoxic | AID 686971;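 also: 0% = DMSO wells and -100% = cell-free medium wells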
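Using the IDH1-knockdown HT-1080 line run in the same batch and compound series as the NT line, viability after 48 h at 37 °C was determined by CellTiter-Glo luminescence and expressed as % activity.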
MCF10A rereplic – DNA re-replication induction in MCF 10a cells. AID 624296. 350,000 tested, 2.9% active. Potency, µM (highest dose often 46.1 µM), for inactives: at the top dose activity, positive = re-replication, actives largely listed as activators. MCF 10A DNA re-replication, Hoechst nuclear intensity, 48 h; also: % of control where 0% means no effect; nearly all actives have a fitted effect of over 50% in size
SW480 rereplic – induces DNA re-replication in SW480 colon adenocarcinoma cells. 340,000 tested, 1.8% active. AID 624297. SW480 DNA re-replication, Hoechst DNA content imaging, 48 h. Potency, µM (top dose mostly 46.1 µM), inactives show at the top dose re-replication activation, most hits filed as activators; also: % of control where 0% means no effect; nearly all actives have a fitted effect of over 55% in size
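Readout is total intensity of Hoechst-stained nuclei, excited at 405 nm and collected at 500-530 nm. Compound treatment lasted 48 hr at 37 C in 5% CO2 before staining.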
KB-V1 cytotox – KB-V1 MDR subline cytotoxicity; KB-V1 MDR cells viability, CellTiter-Glo, 72 h; Potency, µM (series often up to 46.1 µM), most hits filed as cytotoxic; 400,000 tested, 3.4% active; also: % is scaled to controls: 0 for no effect and ±100 for the full control effect; nearly all actives have a fitted effect of over 60% in size
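Cytotoxicity via CellTiter-Glo luminescence after 72 h compound exposure at 37 degrees C. Cells: drug-selected KB-V1 line, DMEM phenol-red free plus 10% FBS. Compounds tested at multiple concentrations; normalized data fitted to concentration-effect curves.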
KB-3-1 cytotox – KB-3-1 parental cell cytotoxicity. KB-3-1 viability, CellTiter-Glo ATP luminescence, 72 h. Potency, µM (highest dose often 46.1 µM), hits mostly cytotoxic. 400,000 tested, 1.4% active. AID 1347075; also: % is scaled to controls: 0 for no effect and ±100 for the full control effect; nearly all actives have a fitted effect of over 60% in size
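Cytotoxicity in the drug-sensitive parental line KB-3-1 was scored as loss of CellTiter-Glo luminescence following 72 h incubation with compound. Values come from curve fitting of normalized concentration-response data.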
HT1080NT lethal – kills 2HG-producing HT-1080-NT fibrosarcoma cells; 360,000 tested, 1.6% active; Potency, µM (series often up to 46.1 µM), inactives show at the highest dose activity, negative = less viability, hits mostly cytotoxic; HT-1080-NT fibrosarcoma viability, CellTiter-Glo ATP luminescence, 48 h; AID 686970;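 also: NT is the 2HG producing partner of a matched IDH1 knockdown line; 0% = DMSO-treated cells and -100% = media-only wells without cells; nearly all actives have a fitted effect of over 55% in size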
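Read-out is CellTiter-Glo luminescence after 10 minutes at room temperature, following 48 hours' compound treatment of HT-1080-NT cells (750 cells/well, RPMI, 5% FBS, 37 degrees C).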
* marks the source's active call; other numbers are inactive results; i = inactive; u = inconclusive; x = no result given; ! = not confirmed by another sample; [ ] = remark or other dose. Most compounds without a hit are left out; they make up all but 7.9% or so of the library. Calls follow the shape of the dose curve; as a rule, active = well fitted curve in the direction sought with a large enough effect; inconclusive = small, poorly fitted or top-dose-only effect, or another doubt; inactive = no such curve, though single readings can be large; an effect the other way counts as inactive or inconclusive. Potency is read from the fitted curve at half-maximal effect.

SMILES	HT1080 IDH1KD tx	MCF10A rereplic	SW480 rereplic	KB-V1 cytotox	KB-3-1 cytotox	HT1080NT lethal
COc1ccc(-c2nn(-c3ccccc3)cc2C=O)cc1[N+](=O)[O-]	-2%	13%	u	i	i	17%
CCOC(=O)C1=C(COC(=O)/C=C/c2cccc(OC)c2)NC(=O)NC1C (stereo unspecified)	u	-6%	-4%	i	i	15%
CC1(C)N=C(N)N=C(N)N1c1ccc(OCCCOc2ccccc2)c(Cl)c1	2.1µM*	u	5%	i	u	u
COc1ccc(/C=C2\CCn3c2nc2ccccc2c3=O)cc1OC	12%	-1%	-3%	i	i	11%
COc1cc(C(=O)NCC(c2cccs2)N(C)C)cc(Cl)c1OC(C)C (stereo unspecified)	-18%	u	u	7.3µM*	i	-7%
Oc1ccccc1C1SC(c2ccccc2O)SC(c2ccccc2O)S1 (stereo unspecified)	u	6.5µM*	u	i	u	15µM*
CC(=O)N1CCN(CC(=O)Nc2ccccc2Sc2ccc(Cl)cc2)CC1	-4%	9%	2%	5.8µM*	u	2%
Cc1noc(C)c1C(=O)N1CCC(Cc2ccccc2)CC1	-1%	6%	-2%	15µM*	i	1%
CC(C)OCCCN1C(=O)c2[nH]nc(-c3ccccc3O)c2C1c1cccc(OCc2ccccc2)c1 (stereo unspecified)	x	x	x	u	i	x
CCOc1cccc(C2C=C(c3ccc4c(c3)OCO4)NC(c3ccc(F)cc3)N2)c1O (stereo unspecified)	x	x	x	i	i	x
Cc1[nH]c2ccccc2c1CC#N	22%	0%	-4%	i	i	-5%
CCN(CC)S(=O)(=O)c1ccc(N2CCOCC2)c(NC(=O)C2CC2)c1	3%	-19%	-40%	i	i	10%
CC(C)=CC(O)C/C(C)=C/COc1ccc2ccc(=O)oc2c1 (stereo unspecified)	u	u	6%	13µM*	5.8µM*	23µM*
O=C(c1cccs1)N(Cc1cc2ccccc2[nH]c1=O)c1ccccc1	-2%	-70%	1%	5.2µM*	u	15%
O=C(NC1CCCc2ccccc21)c1cnn2c1NC(=C1CC1)C=C2C(F)F (stereo unspecified)	-20%	x	x	x	x	-25%
CC(C(c1cccs1)c1c(N)n(C)c(=O)n(C)c1=O)[N+](=O)[O-] (stereo unspecified)	-3%	26%	10%	i	i	-1%
Cc1ccc(/C=C2/SC(=S)N(CCC(=O)N3CCN(C)CC3)C2=O)cc1	-18%	19%	1%	i	u	-1%
Cc1nc(C)c(C(=O)NCc2ccccc2Cl)o1	-1%	1%	-3%	21µM*	u	0%
COc1ccc(C(=O)/C=C/c2cn(CN3CCN(C)CC3)c3ccccc23)cc1	u	8.2µM*	21µM*	i	u	-3%[9.24 µM]
Cc1nc2oc(C(=O)c3ccc(Br)cc3)c(N)c2c2c1COC(C)(C)C2	8%	u	u	i	i	9%
COc1ccc(-n2nnnc2C(c2cccs2)N2CCN(C/C=C/c3ccccc3)CC2)cc1 (stereo unspecified)	u	x	x	i	i	u
O=C(Nc1ccccc1)c1ccccc1NS(=O)(=O)c1ccc(Cl)s1	u	10%	1%	4.1µM*	5.2µM*	u
CCOC(=O)C1=CC(OC(CC)CC)C(NC(C)=O)C(N)C1 (stereo unspecified)	x	-10%	3%	x	x	x
O=C(C[C@H]1C[C@H](C(=O)N2CCOCC2)[C@@]2(CCC3CCCC3)c3[nH]c4cc(-c5ccco5)ccc4c3CCN2C1=O)NCCC1=CCCCC1	-20%	-56%	0%	i	i	-9%
Cn1c(NCc2cccnc2)nc2c1c(=O)n(Cc1ccccc1F)c(=O)n2C	-8%	-4%	-8%	15µM*	u	-5%
SMILES	HT1080 IDH1KD tx	MCF10A rereplic	SW480 rereplic	KB-V1 cytotox	KB-3-1 cytotox	HT1080NT lethal
CC(=O)c1c(C)[nH]c(C(=O)OCC(=O)Nc2sc3c(c2C#N)CCC(C)C3)c1C (stereo unspecified)	26µM*	u	13%	i	i	-9%
Cc1nc(NC(=S)NC(=O)c2cccs2)ccc1Br	1%	-2%	-222%	u	u	-4%
COc1ccc(-c2c(C)[nH]n3c(=O)c(Cc4ccccc4)c(C)nc23)cc1	u	22%	u	16µM*	u	-16%
Cc1ccc(C)c(CN2CCC(CNC(=O)Nc3ccc(Br)cc3F)CC2)c1	u	u	u	u	u	16µM*
CC(CNC(=O)Cn1c(-c2cccs2)cc2ccccc21)c1ccccc1 (stereo unspecified)	x	x	x	i	i	x
Nn1c(SCC(=O)Nc2ccc3c(c2)OCCO3)nncc1=O	2%	0%	-8%	i	i	-4%
O=C(CC(C(=O)O)c1ccc(Cl)cc1)c1ccccc1 (stereo unspecified)	11%	0%	-6%	i	i	-1%
N#CC1(NC(=O)Cn2ncc(Cl)c(Cl)c2=O)CCCCC1	9.2µM*	4.5µM*	-53%	i	u	5.8µM*
COc1ccc(/C(O)=C(\C#N)c2nc3ccccc3n2C)cc1OC	-27%	19%	-12%	5.8µM*	i	-3%
CN1C(=O)C2(Oc3ccccc3C3CC(c4ccccc4)=NN32)c2ccccc21 (stereo unspecified)	-17%	20%	u	18µM*	i	-28%
CCCCCC(=O)Nc1cc(S(=O)(=O)N2CCOCC2)ccc1N1CCCCC1	1%	-15%	-92%	i	i	-9%
O=C(N/C(=C/C=C/c1ccccc1)C(=O)N1CCCCC1)c1ccc([N+](=O)[O-])cc1	-1%	0.58µM*	-30%	i	i	-1%
COc1ccc(CCNc2ccc(C(CC(N)=O)NC(=O)c3cc(OC)ccc3OC)cc2[N+](=O)[O-])cc1 (stereo unspecified)	-1%	-6%	-3%	i	i	-2%
CC(=O)N1c2ccc(S(=O)(=O)NCCC(=O)NCCc3cccc(C)c3)cc2CC1C (stereo unspecified)	4%	2%	1%	i	u	9%
